From PubChem BioAssay AID463208 (Broad Institute, 2010)
Active and inactive are the calls of the source.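 The calls were made as follows: active = AC50 at most tenfold above the top tested concentration; inconclusive = flat fit with 30 to 70% activity, or a poor fit; inactive = AC50 over tenfold above the top dose.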

experiment: yeast HDAC inhibitors, dose response, mechanism study for Sdo1 growth activator project, cell lysate, fluorescence, yeast nuclear extract (AID 463208); conditions: yeast nuclear extract HDAC activity, fluorogenic substrate

AC50, inactive:
COc1cc(/C=N/NC(=O)CCC(=O)NCc2ccccc2)cc(OC)c1OC > 50 µM, O=C(O)CCCn1nc(C(F)(F)F)c2c1CCCCC2 > 50 µM, Cc1nc(CS(=O)(=O)c2ccccc2)cc(N2CCOCC2)n1 > 50 µM, CC(C(=O)Nc1ccccc1)N1C(=O)c2ccccc2C1=O (configuration not stated) > 50 µM, CCOc1ccc(C(=O)NC(=S)NCc2cccnc2)cc1 > 50 µM, Cc1nn(-c2ccccc2)c(C)c1NC(=O)c1cccs1 > 50 µM, O=C(C(c1ccccc1)c1ccccc1)N(Cc1cccs1)C1CCS(=O)(=O)C1 (configuration not stated) > 50 µM
